Here are results for 26 compounds from PubChem BioAssay (NCATS).

Assay [1] can be described thus: Immunotoxin (SS1P) sensitization/mitigation study. Vehicle arm (DMEM) (AID 1159513; call rule not given here; note: potency is the fitted concentration of half-maximal effect).
A short description of assay [2]: High-throughput drug toxicity screening in the BPDCN cell line Gen2.2 (AID 1224824; call rule not given here;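 note: cells exposed to compounds for 48 h before reading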). Conditions: Gen2.2 BPDCN cells; at 45.8 µM (top of the series). The method, boiled down: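 Gen2.2, 500 cells/well, phenol red-free RPMI/10% FBS/Pen-Strep; 48 h cpd, 37 °C/5% CO2; CTG lum, 15 min RT. Norm: DMSO = 100%, bortezomib 9.2 uM final = 0%.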
A short description of assay [3]: High-throughput drug toxicity screening in the BPDCN cell line Cal-1 (AID 1224825; call rule not given here). Conditions: Cal-1 BPDCN cell viability, qHTS; at 45.8 µM (top of the series). The method, boiled down:
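CellTiter-Glo luminescence after 48 h compound exposure; percent activity scaled with DMSO as 100% and bortezomib (9.2 uM final) as 0%. Cal-1 cells seeded at 500/well in RPMI, 10% FBS, no phenol red.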
In general terms: Quantitative high-throughput screening tests each substance at several concentrations.

Assay [4] is described as follows: qHTS assay for measurement of the activity of small molecule inhibitors on Zika virus induced Caspase-3 activity in human iPSC derived neural progenitor cells (hNPCs) (AID 1224857). Note: nearly all actives have a fitted effect of over 65% in size. Note: potency is the fitted concentration of half-maximal effect. The method, boiled down:
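Pretreat hNPCs with compound 1 h; infect ZIKV 2 FFU/cell; 6 h 37 C, 5% CO2; Caspase-Glo 3/7, 30 min RT; luminescence; normalize to no-virus and virus-only wells.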

Assay [5] is described as follows: qHTS assay for measurement of the activity of small molecule inhibitors on Zika virus induced Caspase-3 activity in human astrocytoma cells (AID 1224859).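 Note: plate controls were ZIKV-infected untreated cells for no effect and uninfected cells for full effect.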 The method, boiled down: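 Human SNB-19 astrocytoma cells in RPMI 1640 with 10% FBS receive compound one hour ahead of Zika virus at 2 FFU/cell. After 6 h infection, caspase-3/7 activity is detected by Caspase-Glo luminescence.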

A short description of assay [6]: qHTS Screen of the MIPE 4.0 Collection Against Ewings Sarcoma (TC71) (AID 1259253). Note: nearly all actives have a fitted effect of over 40% in size. Note: potency is the fitted concentration of half-maximal effect. An outline of the steps: (§1)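 Dose series incubated 48 h with cells in RPMI plus 5% FBS, glutamine and penicillin/streptomycin; cell viability then quantified via CellTiter-Glo.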
A short description of assay [7]: Identifying Small Molecule Inhibitors of Pancreatic Cancer Stem Cells (A278, Adherent) (AID 1259361).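 For viability (% of control): 100% = DMSO-treated cells and 0% = cell-free media-only wells.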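 Note: viability read after 48 h compound exposure; nearly all actives have a fitted effect of over 35% in size.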 The method, boiled down:
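Endpoint: ATP-based luminescence, 48 h drug exposure. Bortezomib at 9.2 uM final as full-kill control; DMSO vehicle as negative control; activity normalized between vehicle and cell-free wells.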

Assay [8] can be described thus: Identifying Small Molecule Inhibitors of Pancreatic Cancer Stem Cells (Panc1, Adherent) (AID 1259362).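 For viability, % of control: compound exposure lasted 48 h before the viability read; plate controls were DMSO-treated cells for no effect and cell-free media wells for full effect.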 Note: potency is the fitted concentration of half-maximal effect. Particulars: Potency: viability. An outline of the steps:
(§2)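 Adherent (2D) versus sphere (3D) formats; spheres generated 14 d in SCM beforehand. Compound transferred by pin tool after 4 h, 48 h incubation, CellTiter-Glo endpoint.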

Assay [9] is described as follows: qHTS Screen of the MIPE 4.0 Collection Against Ewings Sarcoma (RDES) (AID 1259252). Note: nearly all actives have a fitted effect of over 35% in size. Note: potency is the fitted concentration of half-maximal effect. The method, boiled down:
as §1

Assay [10] can be described thus: qHTS Screen of the MIPE 4.0 Collection Against Ewings Sarcoma (TC32) (AID 1259256). Note: nearly all actives have a fitted effect of over 45% in size. Note: potency is the fitted concentration of half-maximal effect. An outline of the steps:
as §1

Assay [11] is described as follows: qHTS assay to identify small molecule inhibitors of chordoma cells - UCH-1 (AID 1259355). Note: nearly all actives have a fitted effect of over 55% in size. Note: potency is the fitted concentration of half-maximal effect. An outline of the steps: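 Screening used approved and investigational drugs in 15-point titration against 800 seeded cells per well. A fixed combination of auranofin with camptothecin, doxorubicin, rubitecan and topotecan followed compound addition, and growth was scored by CellTiter-Glo after 48hr.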

Assay [12] in a line: qHTS assay to identify small molecule inhibitors of chordoma cells - UCH-2 (AID 1259356). Note: potency is the fitted concentration of half-maximal effect.
Assay [13] can be described thus: qHTS Screen of the MIPE 4.0 Collection Against Ewings Sarcoma (EW8) (AID 1259255).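 For viability: 100% = DMSO-treated cells and 0% = medium-only wells without cells.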 Note: nearly all actives have a fitted effect of over 35% in size. Note: potency is the fitted concentration of half-maximal effect. The method, boiled down: as §1
Assay [14] in a line: Immunotoxin (HA22) sensitization/mitigation study. Vehicle arm (PBS) (AID 1159510; call rule not given here; note: potency is the fitted concentration of half-maximal effect).
Assay [15] is described as follows: Identifying Small Molecule Inhibitors of Pancreatic Cancer Stem Cells (A2780, Spheroid) (AID 1259357).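 Note: spheroids pre-formed over 14 days in stem cell medium on hydrogel; compound exposure lasted 48 h before the ATP luminescence read; 100% = DMSO treated cells and 0% = wells without cells.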 Particulars: Potency: A2780 spheroid viability. An outline of the steps: as §2
Assay [16] can be described thus: Identifying Small Molecule Inhibitors of Pancreatic Cancer Stem Cells (SN12C, Spheroid) (AID 1259360).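 For viability (% of control): 100% = DMSO-treated cells and 0% = wells without cells.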 Note: potency is the fitted concentration of half-maximal effect. Conditions: Potency: SN12C spheroid viability. The method, boiled down:
as §2

Assay [17] can be described thus: Identifying Small Molecule Inhibitors of Pancreatic Cancer Stem Cells (Panc1, Spheroid) (AID 1259359).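 Note: compound exposure lasted 48 h before reading.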 An outline of the steps: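 After a 4 h attachment period, compounds were pinned into wells and cultures held 48 h under standard incubator conditions. Viability was then measured as CellTiter-Glo luminescence following 10 min at room temperature.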

Where “and” joins values, the source holds several entries; their conditions need not be identical. Equal values may be shown once. Results filed as inconclusive are left out. Calls of active or inactive are those of the source. Unless noted, calls come from the whole dose curve; as a rule, active = well fitted curve in the direction sought with a large enough effect; inconclusive = small, poorly fitted or top-dose-only effect, or another doubt; inactive = no such curve, though single readings can be large; an effect the other way counts as inactive or inconclusive.

For `COC1(CS(=O)c2ccccc2)CCN(CCc2c[nH]c3ccc(F)cc23)CC1` (stereo unspecified), the Potency entry in assay [1] and in assay [8] was “inactive” in each case. For the same compound, the cell viability, % of control (lower = more cytotoxic) in assay [2] amounted to 66.1%. Besides, the viability (% of control) in assay [3] was determined as 80.6%. For the same compound, the Potency in [4] was 20.9 µM (active); in assay [6] it was 5.9 µM (active). For the same compound, the call in [5] was inactive. For the same compound, the IC50 (viability decrease) result in assay [7] is “inactive”.
As to `COc1ccc2c(c1OC)CN1CCc3cc4c(cc3C1C2)OCO4` (stereo unspecified), the cell viability, % of control (lower = more cytotoxic) in [2] stood at 173%. Further, the viability (% of control) in assay [3] was 62.2%. For the same compound, the Potency entry in assay [4], in assay [10], in [11] and in assay [12] was “inactive” in each case. The compound was called inactive in assay [5]. Also, the Potency in [9] is 14.8 µM (active).
In the case of `C=C(C)[C@H]1Cc2c(ccc3c2O[C@@H]2COc4cc(OC)c(OC)cc4[C@@H]2C3=O)O1`, the cell viability, % of control (lower = more cytotoxic) in assay [2] is 45.8%. Moreover, in assay [3], the viability (% of control) was 11.5%. In addition, the Potency entry in assay [4] and in [12] was “inactive” each time. Also, the call in assay [5] was inactive. Besides, the Potency in assay [9] was 2.09 µM (active); in [6], 4.69 µM (active); in assay [13], 2.96 µM (active); in [10], 0.743 µM (active).
For the compound `CCC1(C2=NCCN2)Cc2ccccc2O1` (stereo unspecified), the Potency result in assay [4], in assay [11] and in [12] was “inactive” each time. In addition, the compound was called inactive in assay [5].
Turning to `C[C@@H]1O[C@@H](O[C@H]2C[C@@H](O)[C@]3(CO)[C@H]4[C@H](O)C[C@]5(C)[C@@H](C6=CC(=O)OC6)CC[C@]5(O)[C@@H]4CC[C@]3(O)C2)[C@H](O)[C@H](O)[C@H]1O`, the cell viability, % of control (lower = more cytotoxic) in assay [2] stood at 26%. Further, in [3], the viability (% of control) was 3.79%. Besides, the Potency result in assay [4] was “inactive”. The call in assay [5] was inactive. The Potency in [9] was 0.0833 µM (active); in assay [6], 0.0418 µM (active); in [13], 0.0372 µM (active); in assay [10], 0.059 µM (active); in assay [11], 158 nM (active) and 63.1 nM (active); in [12], 65.1 nM (active) and 51.7 nM (active).
For the compound `CNC(=O)c1ccc(N2C(=S)N(c3ccc(C#N)c(C(F)(F)F)c3)C(=O)C23CCC3)cc1F`, in [2], the cell viability, % of control (lower = more cytotoxic) stood at 16.5%. Besides, the viability (% of control) in assay [3] was 7.78%. In assay [4], the Potency entry is “inactive”. In addition, in [5], the outcome was inactive. Besides, the results for the Potency in assay [9] and in [10] were 20.9 µM (active) and 23.5 µM (active), respectively. Moreover, the IC50 (viability decrease) in assay [7] is 23.5 µM (active).
For the compound `Cc1sc2c(c1C)C(c1ccc(Cl)cc1)=N[C@@H](CC(=O)OC(C)(C)C)c1nnc(C)n1-2`, the Potency in [14] was 0.0743 µM (active); in assay [1] it was 10.5 µM (active); in assay [9], 1.48 µM (active); in [6], 1.48 µM (active); in assay [13] it was 16.6 µM (active); in assay [10], 1.32 µM (active). The Potency in assay [8] is 4.18 µM (active). Moreover, the cell viability, % of control (lower = more cytotoxic) in [2] worked out at 1.32%. Also, the viability (% of control) in assay [3] came to 2.41%. Besides, the result in assay [5] was inactive.
In the case of `CCCN1CCC[C@@H]2Cc3nc(N)ncc3C[C@H]21`, the Potency result in assay [4], in [11] and in [12] was “inactive” throughout. Further, the call in assay [5] was inactive.
As for `Cc1cccc(C)c1NC(=O)CN1CCCC1=O`, the cell viability, % of control (lower = more cytotoxic) in [2] is 116%. In assay [3], the viability (% of control) is 110%. In addition, the Potency result in assay [4], in assay [9], in assay [6] and in assay [13] was “inactive” in each case. In addition, the compound was called inactive in assay [5].
For the compound `O=C(NC(O)C(Cl)(Cl)Cl)NC(O)C(Cl)(Cl)Cl` (stereo unspecified), the Potency result in assay [4], in assay [11] and in assay [12] was “inactive” in each case. For the same compound, in assay [5], the compound was classed as inactive.
For `CNC(=O)N1N=C(c2ccc(N)cc2)c2cc3c(cc2CC1C)OCO3` (stereo unspecified), the figures for the Potency in assay [1], in assay [9] and in assay [10] were 5.26 µM (active), 9.35 µM (active) and 11.8 µM (active), respectively. Further, in assay [2], the cell viability, % of control (lower = more cytotoxic) turned out to be 24.2%. Also, the viability (% of control) in [3] stood at 9.51%. The Potency result in assay [4], in [15] and in [16] was “inactive” throughout. In addition, the result in [5] was inactive. Besides, the IC50 (viability decrease) in assay [7] is 7.43 µM (active).
Regarding `O=C(O)C(=O)c1cn(Cc2ccccc2)c2ccc(-c3ccc(OC(F)(F)F)cc3)cc12`, the Potency in assay [14] was 23.5 µM (active); in [16] it was 18.7 µM (active). Besides, the cell viability, % of control (lower = more cytotoxic) in assay [2] stood at 171%. Further, the viability (% of control) in assay [3] came out at 118%. For the same compound, the Potency result in assay [4], in assay [9], in [13] and in assay [10] was “inactive” in each case. Besides, the compound was classed as inactive in [5] and in [17].
For the compound `C#CCOC(C(=O)OCCN(C)C)(c1ccccc1)c1ccccc1`, the Potency result in assay [4], in assay [11] and in [12] was “inactive” throughout. Besides, in assay [5], the compound was called inactive.
`O=c1[nH]c2ccccc2n1CCCN1CCC(n2c(=O)[nH]c3cc(Cl)ccc32)CC1`: the cell viability, % of control (lower = more cytotoxic) in assay [2] came out at 278%. Besides, the viability (% of control) in assay [3] was 61.6%. The Potency result in assay [4], in assay [9], in assay [6], in assay [10], in assay [11] and in [12] was “inactive” each time. Also, in assay [5], the call was inactive.
As to `Clc1ccc(CCC(Cn2ccnc2)Sc2c(Cl)cccc2Cl)cc1` (stereo unspecified), the result in [5] was inactive. For the same compound, the Potency entry in assay [11] and in assay [12] was “inactive” each time.
With `CC(C)(C)NCC(O)c1cc(Cl)c(N)c(Cl)c1` (stereo unspecified), the Potency result in assay [4], in assay [11] and in assay [12] was “inactive” each time. For the same compound, the result in assay [5] was inactive.
For `O=[N+]([O-])c1cc([As](=O)(O)O)ccc1O`, in [5], the call was inactive. For the same compound, the Potency result in [11] and in [12] was “inactive” in each case.
For `COc1ccccc1N1CCNCC1`, the outcome in assay [5] was inactive. The Potency result in assay [11] and in assay [12] was “inactive” in each case.
Turning to `CC(CCc1ccccc1)NC(C)C(O)c1ccc(O)cc1` (stereo unspecified), the Potency entry in [4] and in assay [12] was “inactive” each time. Also, the outcome in [5] was inactive.
In the case of `Oc1cc(Cl)ccc1Oc1ccc(Cl)cc1Cl`, the Potency entry in assay [4] and in [12] was “inactive” throughout. Further, the outcome in assay [5] was inactive.
Regarding `OCCOc1ccccc1`, the Potency entry in assay [4], in assay [11] and in assay [12] was “inactive” throughout. The compound was called inactive in assay [5].
Turning to `CCN(CC)C(=O)N[C@@H]1C=C2c3cccc4[nH]cc(c34)C[C@@H]2N(C)C1`, the outcome in assay [5] was inactive. Also, the Potency entry in assay [11] and in assay [12] was “inactive” throughout.
Regarding `CC(C)=CCOc1c2occc2cc2ccc(=O)oc12`, the outcome in assay [5] was inactive.
`Oc1ccccc1-c1ccccc1`: the compound was called inactive in assay [5]. For the same compound, the Potency result in [11] and in assay [12] was “inactive” each time.
With `N[C@@H](Cc1ccc(Oc2cc(I)c(O)c(I)c2)c(I)c1)C(=O)O`, the compound was classed as inactive in assay [5]. For the same compound, the Potency entry in assay [11] and in [12] was “inactive” throughout.
Regarding `Cc1ccc(S(=O)(=O)N[C@@H](CCCCN)C(=O)CCl)cc1`, the Potency result in assay [4], in assay [11] and in [12] was “inactive” each time. The call in assay [5] was inactive.
